Compound activity from PubChem BioAssay.
An excerpt weighted towards active compounds, which were near 3.1% of everything screened.
TexasRed fluor: alters Texas Red total fluorescence, flagging assay interference. TRb/SRC2 Texas Red total fluorescence interference. Potency, µM (top dose mostly 106 µM). 0.29% of 280,000 active; active = well fitted curve in either direction with a large enough effect; inconclusive = small, poorly fitted or top-dose-only effect
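Human TRβ ligand-binding domain (0.6 uM) and Texas Red SRC2 peptide (20 nM) in Tris buffer with 1 uM T3 and 5% DMSO were incubated with pinned compound for 5 hr at ambient temperature. Total fluorescence was computed as S + 2P (555/632 nm).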
Tau fibril FP: inhibitors of human tau fibril formation; P10636; K18 P301L tau heparin fibrillization, Alexa594 FP, 6 h; Potency, µM (highest dose often 57.7 µM), usual class: inhibitors; 0.39% of 280,000 active; AID 1468; also: nearly all actives have a fitted effect of over 55% in size
Target sequence (P10636 561-689 P618L limits assumed): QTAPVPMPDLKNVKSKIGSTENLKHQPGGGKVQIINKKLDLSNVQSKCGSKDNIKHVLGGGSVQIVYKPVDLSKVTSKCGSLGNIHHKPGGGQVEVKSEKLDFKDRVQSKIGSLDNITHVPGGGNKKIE
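FP of Alexa 594-tau after heparin (20 uM) induction. Substrate: human K18 P301L, 15 uM unlabeled, 0.24 uM labeled. Buffer 100 mM sodium acetate pH 7. 6 hr, 37 C.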
Tau fibril ThT: inhibitors of human tau fibril formation, thioflavin T binding; recombinant tau K18 P301L, heparin-induced fibrillization, ThT fluorescence; 2.1% of 270,000 active; Potency, µM (doses to about 57.4 µM), hits mostly inhibitors; P10636; AID 1460; also: nearly all actives have a fitted effect of over 55% in size
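Tau K18 P301L fragment (15 uM unlabeled plus 0.24 uM Alexa 594-labeled) in 100 mM sodium acetate pH 7 with compound, fibrillization induced by 20 uM heparin for 6 hr at 37 C. Thioflavin T (30 uM) added, fluorescence read after 1 hr (ex 450, em 510 nm).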
TRb SRC2 PPI: disrupts binding of human TR beta to SRC2; TRbeta-SRC2 peptide binding, fluorescence polarization; receptor liganded with 1 µM T3; P10828; Potency, µM (doses to about 106 µM), hits mostly inhibitors; 0.065% of 280,000 active; also: nearly all actives have a fitted effect of over 50% in size
Target sequence (P10828 whole entry, looked up): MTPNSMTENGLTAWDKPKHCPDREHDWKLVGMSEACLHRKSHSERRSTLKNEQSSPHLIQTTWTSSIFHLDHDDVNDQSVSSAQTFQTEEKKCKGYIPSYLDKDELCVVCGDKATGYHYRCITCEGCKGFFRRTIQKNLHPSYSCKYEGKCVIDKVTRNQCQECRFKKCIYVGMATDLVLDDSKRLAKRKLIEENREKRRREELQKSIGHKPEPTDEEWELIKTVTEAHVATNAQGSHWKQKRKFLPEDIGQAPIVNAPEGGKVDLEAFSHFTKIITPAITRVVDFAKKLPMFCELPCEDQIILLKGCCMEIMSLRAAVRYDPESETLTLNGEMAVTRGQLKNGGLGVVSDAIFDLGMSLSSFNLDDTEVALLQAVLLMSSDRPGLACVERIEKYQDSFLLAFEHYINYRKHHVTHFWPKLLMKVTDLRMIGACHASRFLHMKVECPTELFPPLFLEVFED
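Assay buffer: 20 mM Tris-HCl, 100 mM NaCl, 10% glycerol, 1 mM EDTA, 0.01% NP-40, 1 mM DTT, 1 uM T3, 5% DMSO; TRb LBD 0.6 uM, Texas Red SRC2 20 nM; FP after 5 hr.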
Tau fluor counter: counter-screen for tau fibril formation inhibitors; 0.93% of 280,000 active; Potency, µM (top dose mostly 57.7 µM); tau K18 P301L Alexa594 fluorescence, heparin fibrillization; also: nearly all actives have a fitted effect of over 55% in size
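Human tau K18 P301L (15 uM unlabeled, 0.24 uM Alexa 594-labeled) in 100 mM sodium acetate pH 7 with 20 uM heparin, 6 hr at 37 C. ThT 30 uM added, 1 hr ambient; Alexa 594 FP and total fluorescence read at 555/632 nm.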
A number is an active result; i = inactive; ? = inconclusive; nt = no result shown; ! = not confirmed by another sample; [ ] = dose if it differs, or a comment. Unless noted, calls follow the shape of the dose curve; as a rule, active = well fitted curve in the direction sought with a large enough effect; inconclusive = small, poorly fitted or top-dose-only effect, or another doubt; inactive = no such curve, though single readings can be large; an effect the other way counts as inactive or inconclusive.

SMILES	TexasRed fluor	Tau fibril FP	Tau fibril ThT	TRb SRC2 PPI	Tau fluor counter
CC(=O)N1CCN(C)CC1	i	i	i	i	i
CCOC(=O)N1CCN(S(=O)(=O)c2ccc(C(=O)NNc3nc4c(C)cc(C)cc4s3)cc2)CC1	i	i	i	i	i
c1cc2c(cc1-c1csc(NNC3=NCCCCC3)n1)OCCO2	i	28µM	25µM	i	?
c1ccc(-c2csc(Nc3ccc4c(c3)OCCO4)n2)cc1	i	i	13µM	i	14µM[quencher]
CCOC(=O)C1=C(C)NC2(O)c3ccccc3C(=O)C12O (stereo unspecified)	i	i	i	i	i
CC(C)(C)OC(=O)NCCCC1=CC2=CC(=O)C(C)(OC(=O)CCc3ccccc3)C(=O)C2=CO1 (stereo unspecified)	i	?	i	i	i
Cc1cc(N/N=C/c2ccc(N(C)C)cc2)nc(NCc2ccccc2)n1	i	i	3.98µM	i	7.94µM[quencher]
CC(C)NC(=O)c1ccc(-n2c(-c3ccccc3)cc3c2CCCCC3)cc1	i	12.6µM	i	i	?
CC1(OC(=O)CCc2ccccc2)C(=O)C=C2C=C(c3ccc(C#N)cc3)N(Cc3ccccc3)C=C2C1=O (stereo unspecified)	i[11.2 µM]	?	8.9µM!	i[11.2 µM]	i[11.6 µM]
O=C(Cn1c(=O)n(Cc2ccco2)c(=O)c2oc3ccccc3c21)Nc1ccc(F)c(Cl)c1	i	?	?	i	i
CN(C)c1ccc(-n2cccc2)cc1	i	i	i	i	i
C[n+]1ccc(/C=N/Nc2nc(Cl)c(C#N)c(Cl)c2Cl)cc1	i	i	12.6µM	i	11.2µM[quencher]
Cc1cnc(C(=O)Nc2ccc(C)c(S(=O)(=O)N(C)C)c2)cn1	35µM[quencher]	i	i	i	i
C=Cc1ccc(C=C)cc1	i	nt	nt	i	nt
S=C(NCc1ccccc1)NNc1nc2ccccc2[nH]1	i	?	28µM	i	?
O=C(Cc1c(Sc2ccccc2)c2ccccc2n1Cc1ccccc1)NCCO	i	i	i	i	?
Cc1ccc(-c2nnc(Nc3ccc(F)cc3)c3ccccc23)cc1S(=O)(=O)N1CCN(C)CC1	i	i	i	i	?
O=C(Nc1ccc(Cl)cc1)C1CCC(CNS(=O)(=O)c2ccc(Br)s2)CC1 (stereo unspecified)	i	?	i	i	i
CC(Sc1nnc(Nc2ccccc2)s1)C(=O)NC1CCCc2ccccc21 (stereo unspecified)	i	i	i	i	i
CC(C)(C)c1ccc(C(=O)NC(=S)Nn2cnnc2)cc1	i	i	i	i	i
COc1ccc(Nc2cc(C(=O)NCc3ccccc3)c3ccccc3n2)cc1	i	?	i	i	?
CCc1ccc(NC(=O)Cn2c(=O)c3cccn3c3ccccc32)cc1	?	20µM	i	i	?
CSc1nc2ccc(NS(=O)(=O)c3ccccc3F)cc2s1	i	i	i	i	i
CCCCN1CC(c2nc3ccccc3n2CCCCOc2ccccc2C)CC1=O (stereo unspecified)	i	i	i	i	i
CC1CC1c1ccc(/C=C(\C#N)C(=O)Nc2cc(Cl)ccc2Cl)o1 (stereo unspecified)	i	i	i	i	i
SMILES	TexasRed fluor	Tau fibril FP	Tau fibril ThT	TRb SRC2 PPI	Tau fluor counter
CCCn1nnc(NC(=O)/C=C/c2ccccc2)n1	i	i	i	i	i
COc1cccc(NS(=O)(=O)c2ccc3[nH]c4c(c3c2)CCCCCC4)c1	i	i	i	i	7.1µM[quencher]
CCCC[n+]1c(C)sc2cc(OC)ccc21	i	i	?	i	i
COc1ccc(-c2nc(SCC(=O)Nc3ccc4c(c3)OCO4)c(-c3ccc(OC)cc3)[nH]2)cc1	i	i	i	i	?
O=C(Nc1ccccc1)c1ccc(NCCc2ccccc2)c([N+](=O)[O-])c1	i	?	i	i	i
CCOc1ccc(Nc2nc(C)c(NC(=O)c3cccc(F)c3)c(Nc3ccc(OCC)cc3)n2)cc1	i	i	?	i	7.9µM[quencher]
O=c1c(Cl)c(Cl)cnn1Cc1nnc(-c2ccc(Cl)cc2)o1	i	?	28µM	i	i
O=C(CSc1nc2ncc(Br)cc2[nH]1)c1ccc([N+](=O)[O-])cc1	i	?	28µM	i	?
CCOCCCNC1=C(Cl)C(=O)c2ccccc2C1=O	i	?	15.8µM	i	?
O=C(O)c1cccc(Nc2cc(Cl)c3nonc3c2[N+](=O)[O-])c1	i	i	3.55µM	i	?
O=C(NCCn1cc(SCc2ccc(Br)cc2)c2ccccc21)c1cccs1	i	i	?	i	?
CC#CCOCC/C=C1/c2ccccc2C(OC)C1C (stereo unspecified)	i[11.2 µM]	i[11.6 µM]	i[11.5 µM]	i[11.2 µM]	i[11.6 µM]
CN1/C(=C/C2CC(=O)N(c3ccc([N+](=O)[O-])cc3)C2=O)C(C)(C)c2ccccc21 (stereo unspecified)	i	i	14µM	i	?
CC1(C(=O)Nc2cccc(C(F)(F)F)c2)Cc2ccccc2C(=O)O1 (stereo unspecified)	i	i	i	i	i
O=C(NC(=S)N1CCN(c2ccccn2)CC1)c1ccco1	i	i	i	i	i
CCN(CC)C(=O)CSc1nc2ncc(Br)cc2[nH]1	i	i	i	i	i
Cc1c(Cl)cccc1NS(=O)(=O)c1ccc2c(c1)C1C=CCC1C(c1ccc(C(=O)O)cc1)N2 (stereo unspecified)	i	?	25µM	i	?
CC1=CCC2C(=O)N(c3ccc(OC(=O)c4ccco4)cc3)C(=O)C2C1 (stereo unspecified)	i	i	i	i	i
O=[N+]([O-])c1cc(Br)cc(/C=N/n2cnnc2)c1O	i	i	8.9µM	i	i
COc1cccc(CNc2nc3c(-c4ccccc4)nnn3c3ccccc23)c1	i	i	i	i	i
COc1ccc(O)c(/C=N/n2c(-c3ccco3)csc2=Nc2cccnc2)c1	i	i	i	i	i
O=C1C(Cl)=C(NC2CCc3ccccc32)C(=O)c2ncccc21 (stereo unspecified)	i	?	12.6µM	?	?
COc1ccc(N=Cc2cc(Cc3ccccc3Cl)cc([N+](=O)[O-])c2O)cc1OC	i	?	10µM	i	i
COc1ccc2c(c1)-c1nc(/N=C/c3ccc(O)cc3)sc1CC2	i	?	28µM	i	?
CC[C@@H]1C(c2cccc(C)c2)=NN(c2ccccc2)[C@H]1C(=O)N1CCOC1=O	i	i	i	i	?
SMILES	TexasRed fluor	Tau fibril FP	Tau fibril ThT	TRb SRC2 PPI	Tau fluor counter
Cc1cc(C)c2nc(NC(=O)c3ccc(S(=O)(=O)N4CCCC4)cc3)sc2c1	i	?	i	i	i
O=[N+]([O-])c1cccc(/C=N/n2cnnc2)c1O	i	i	16µM	i	i
O=C(N/N=C/c1cc(Cl)cc([N+](=O)[O-])c1O)c1ccccc1NS(=O)(=O)c1cccs1	i	i	11µM	i	i
COc1cccc(NC(=O)C2CCN(S(=O)(=O)c3ccc4[nH]c5c(c4c3)CCCCC5)CC2)c1	i	i	i	i	6.3µM[quencher]
Nn1cnnc1N/N=C/c1cc(Br)cc(Br)c1O	i	i	14.1µM	i	?
COc1ccc2nc(Nc3sc4c(c3C(N)=O)CCCC4)sc2c1	?	i	7.1µM	i	?
COc1cc(OC)c(N(C)C(=O)CSc2c3c(nc4ccc(Cl)cc24)CCCC3)cc1Cl	i	i	i	i	i
